# Biological target: MOB kinase activator 2 (UniProt Q70IA6)
# Test: cross-link between two proteins; cross-linking mass spectrometry; proximity labelling
# Sequence of UniProt Q70IA6 (Q70IA6 whole entry): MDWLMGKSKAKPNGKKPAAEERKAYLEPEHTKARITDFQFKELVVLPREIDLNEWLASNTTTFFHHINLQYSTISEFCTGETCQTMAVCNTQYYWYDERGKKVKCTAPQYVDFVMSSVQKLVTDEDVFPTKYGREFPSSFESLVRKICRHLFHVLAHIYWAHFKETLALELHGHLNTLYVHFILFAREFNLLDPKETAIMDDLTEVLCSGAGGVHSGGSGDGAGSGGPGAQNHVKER
substance,measurement,value
"Flotillin-1, O75955",listed as a hit,yes
